The record followed here is PubChem BioAssay (NCI).

About 83,000 compounds went through this panel and 20% of them were active in at least one assay; those are over-represented in the sample as a whole.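 Treatment: one concentration, 48 hours, 96-well format. Scoring: percent growth, with anything below 10 considered active.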 A number with no mark means an inactive call. Calls of active or inactive are those of the source.

The subject of this test is PC-3 prostate. The test is described as follows: NCI-60 one-dose screen, 48 h (100 = growth as untreated, 0 = no growth, -100 = all killed). As to conditions: 10 µM unless noted. Here is the method:
Growth inhibition of the PC-3 human tumor cell line is measured as a screen for anti-cancer activity. Cells are grown in 96 well plates and exposed to the test compound for 48 hours. Compounds are tested at a single concentration, which is 10^-5 M for most compounds. The reported endpoint is percent growth (GI% or GIPRCNT), where numbers from 0 - 100% represent growth inhibition, and numbers from -100% - 0 represent cell death. For example, a value of 40 represents 60% growth inhibition. A value of 0 means no net growth occurred over the course of the experiment. A value of -40 indicates 40% of cells at the beginning of the experiment died by the end of the experiment. A value of -100 means all cells are dead at the end of the experiment.
NCI-60 Human Tumor Cell Lines Screen was performed using the standard one-dose NCI protocol, which is described in more detail at https://dtp.cancer.gov/discovery_development/nci-60/default.htm.
Compounds with GIPRCNT values below 10 were considered active. Activity score was based on GIPRCNT using the following formula: […]
Score is 0 for GIPRCNT values of 100 or above, 50 for GIPRCNT values of 0, and 100 for GIPRCNT values of -100.
In the case of `NCCNC(=O)c1cccc(COc2ccccc2NC(=O)c2cc(Cl)c(Cl)[nH]2)c1`, the growth is 102%.

As to `CN1CCN(Cc2ccc(NC(=O)c3cncc(C#Cc4cnc5ccc(OCCCS(C)(=O)=O)nn45)c3)cc2C(F)(F)F)CC1`, the growth is 1.61% (active).

Turning to `CN1CCN(c2ccc(Nc3nc(NCCCNS(=O)(=O)c4ccccc4)c4sccc4n3)cc2)CC1`, the growth was 68.9%.

On to `Brc1cc(-c2cc(-c3ccc4c(c3)OC=CO4)[nH]n2)cs1`, for which the growth is 97.3%.

On to `O=C1[C@@H]2Cc3c([nH]c4ccccc34)[C@@H](c3ccc(Cl)cc3)N2C(=O)CN1C1CCN(Cc2ccccc2)CC1`, for which the growth was 21.4%.

Consider `O=C(/C=C/c1ccc(F)cc1)Nc1cccc2cccnc12`, for which the growth was 98.5%.

In the case of `Cc1ccc(S(=O)(=O)c2nc(-c3ccc(F)cc3)oc2S(C)(=O)=O)cc1`, the growth was 91.8%.

As to `COc1ccc(NC(=O)CCCCCCNC(=O)C(O)(O)C(F)(F)F)cc1`, the growth was 52.7%.

For the compound `O=c1nc(Nc2ccc([N+](=O)[O-])cc2O)sc2ccccc12`, the growth was 16.5%.

Turning to `O=C(CCCCCC/C=C\c1csc(Br)n1)NO`, the growth is 82%.

On to `CCOC(=O)c1cccc(NC2=C(Cl)C(=O)C(C)=C(C)C2=O)c1`, for which the growth is 85.6%.

As to `COc1cc2cc(Oc3ccc(NC(=O)c4cc(C(F)(F)F)cc(C(F)(F)F)c4)cc3)c(C)nc2cc1OCCN1CCOCC1`, the growth is 41.7%.

As for `O=C(CN1CCN(c2cc(=O)[nH]c3ccc(F)cc23)CC1)N(c1ccccc1)c1ccccc1`, the growth was 96.5%.

For the compound `CCOC(=O)c1c(NC(=O)c2ccc(C(F)(F)F)cc2)sc2c3c(ccc12)OCN(C)C3`, the growth was 65.3%.

Consider `O=C(CSc1nc2ccccc2c(=O)n1-c1ccccc1)N/N=C/c1ccc(Oc2ccc(Cl)cc2)cc1`, for which the growth was 58.7%.

`COc1ccc(/C=N/NC(=O)CSc2nc(-c3cnccn3)cc(-c3cccs3)c2C#N)cc1`: the growth is 72.9%.

Regarding `CN1CCN(c2ccc(Nc3nc(NCCNC(=O)c4ccc(F)cc4)c4sccc4n3)cc2)CC1`, the growth was 72.2%.

Turning to `CC(C)NC(=O)c1cc(-c2ccc(NC(=O)Nc3ccc(F)c(C(F)(F)F)c3)cc2)nc2cccnc12`, the growth was 84.2%.

Consider `CCn1c2ccc(/C=N/N(C)S(=O)(=O)CCN(C)C)cc2c2cc(/C=N/N(C)S(=O)(=O)CCN(C)C)ccc21`, for which the growth is 85.8%.

Consider `O=S(=O)(NCCCNc1nccc(-c2[nH]c(-c3ccccc3)nc2-c2ccc(F)c(O)c2)n1)c1ccc(C(F)(F)F)cc1`, for which the growth is 40.8%.

On to `Brc1cc(-c2cc(-c3ccc4c(c3)OCCO4)[nH]n2)cs1`, for which the growth was 61.8%.

Take `O=C(COc1ccc(/C=C2\C(=O)Nc3cc(Cl)ccc32)cc1)Nc1ccc(Cl)cc1`: the growth is 54.5%.

Regarding `CN(C)c1ccc(/C=N/Nc2nc(N/N=C/c3ccc(N(C)C)cc3)nc(N3CCCCC3)n2)cc1`, the growth was 84.8%.

In the case of `O=C1[C@H]2Cc3c([nH]c4ccccc34)[C@H](c3ccc(Cl)cc3)N2C(=O)CN1C1CCN(CC2CCCCC2)CC1`, the growth was 52.9%.

Regarding `N#C/C(=C\c1ccc(-c2ccc(Cl)c(Cl)c2)o1)C(=O)Nc1ncc(Cc2ccc(Cl)cc2)s1`, the growth is 36.7%.

Consider `CCCN1C=C/C(=C\C(=O)n2ccc3ccccc32)c2ccccc21`, for which the growth is 73.7%.

For `O=C(CCCCCCN1CC(=O)N2[C@@H](C3CC3)c3[nH]c4ccccc4c3C[C@H]2C1=O)NO`, the growth was 74.7%.

As to `C#Cc1cc(OC)c(C(=O)Nc2ccc(F)cc2C(=O)Nc2cccc(S(=O)(=O)C(F)(F)F)c2)cn1`, the growth was 4.89% (active).

On to `CC(=O)c1c([Si](C)(C)C)c2cc(C#N)ccn2c1C(=O)c1ccc(Br)cc1`, for which the growth was 76%.

Regarding `Cc1csc(/N=C(N)/N=C(\N)c2cccnc2)n1`, the growth is 69.2%.

Turning to `Cc1cc2nc(C(Cl)Cl)nc(-c3ccc(S(=O)(=O)N(C)C)cc3)n2n1`, the growth is 67.4%.

In the case of `Cc1ccc(NC(=O)Nc2nc3ccc([N+](=O)[O-])cc3s2)cc1`, the growth is -1.61% (active).

On to `O=C1/C(=C/C=C/c2ccco2)SC(=S)N1Cc1ccccc1`, for which the growth was 101%.

Turning to `COc1ccc(OC)c(NC(=O)CCCCCCNC(=O)C(O)(O)C(F)(F)F)c1`, the growth was 51.4%.

With `NS(=O)(=O)c1ccc(Nc2nc(Nc3ccccc3)nc(N3N=C(c4ccc(Cl)cc4)CC3c3ccc(Cl)cc3)n2)cc1` (stereo not given), the growth is 43%.

Regarding `O=C1Nc2ccccc2/C1=N\c1nnc(-c2ccccc2)o1`, the growth is 79%.

In the case of `CCCC[n+]1ccc(SCC(=O)n2ccc3ccccc32)c2ccccc21`, the growth is 90.9%.

In the case of `CN(C)S(=O)(=O)c1ccc(-c2nc(C(Cl)Cl)nc3cc(-c4ccc(F)cc4)nn23)cc1`, the growth is 26.7%.

As for `NS(=O)(=O)c1cccc(Nc2nc(SCC(=O)c3ccc(Cl)cc3)nc3c2CCC3)c1`, the growth was 93.9%.

Turning to `CC(C)(C)OC(=O)Nc1ccc(-c2cccc(Oc3ccc4nnc(Cl)n4n3)c2)cc1`, the growth is 51.1%.
